Only some compounds are listed: those with a hit (about 6.5% of all), similar ones and a draw of the others.
HepG2 tox: kills HepG2 cells in TGF-b inhibitor counter-screen | HepG2 CAGA-GFP viability, ATP luminescence, 18 h | Potency, µM (top dose mostly 46.1 µM), for inactives: at the highest dose activity change, negative = cytotoxicity, most hits filed as cytotoxic | 0.76% of 410,000 active | AID 588856; also: potency is read from the fitted curve at half-maximal effect
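CellTiter-Glo luminescence gave cytotoxicity after 18 hours at 37 degrees C. The cells were HepG2 CAGA-GFP in 1% FBS DMEM, stimulated with 500 pg/mL TGF-beta after compound addition. %Activity was normalised to no-cell wells (complete cell-killing) and DMSO (no toxicity), and curves were fitted and classified.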
Giardia killer: Giardia lamblia killing; Giardia lamblia trophozoite viability; 0.15% of 340,000 active; activity change, % at 7.66 µM, hits read low; in the data active = activity change below about -80%; inconclusive = between about -30% and that limit;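 also: parasites exposed to compound for two days anaerobically before the ATP read; % is scaled to controls: 0 for no effect and ±100 for the full control effect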
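Trophozoite viability was measured as ATP-dependent luminescence, read 15-30 min after reagent addition. Before that, parasites at 100 cells/well were exposed to compounds for 48 h, anaerobically, at 37 deg C.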
HT1080 IDH1KD tx: kills HT-1080 cells with IDH1 knockdown. 2% of 360,000 active. HT-1080 IDH1 knockdown viability, ATP luminescence, 48 h. Potency, µM (series often up to 46.1 µM), inactives show at the highest dose activity, negative = toxicity, hits mostly cytotoxic;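 also: potency is read from the fitted curve at half-maximal effect; 0% = DMSO wells and -100% = cell-free medium wells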
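Using the IDH1-knockdown HT-1080 line run in the same batch and compound series as the NT line, viability after 48 h at 37 °C was determined by CellTiter-Glo luminescence and expressed as % activity.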
IL-1B inflam inh: inflammasome signaling inhibition, IL-1 beta readout. activity change, % at 57.5 µM. 4.7% of 360,000 active. THP-1 LPS/ATP IL-1B secretion, AlphaLISA, 16 h; stronger effect = lower value; in the data active = activity change below about -50%; inconclusive = mostly about -30% to -49%; also: % is scaled to controls: 0 for no effect and ±100 for the full control effect
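Secreted IL-1B measured by AlphaLISA bead assay after 16 h compound exposure of THP-1 cells; compounds (final up to 57.5 uM) added 1 h before LPS (250 ng/mL) and ATP (1.25 mM) stimulation; lower signal means less secretion.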
HT1080NT lethal: kills 2HG-producing HT-1080-NT fibrosarcoma cells; HT-1080-NT fibrosarcoma viability, CellTiter-Glo ATP luminescence, 48 h; Potency, µM (highest dose often 46.1 µM), without a hit: at the top dose activity, negative = less viability, hits mostly cytotoxic; 1.6% of 360,000 active; AID 686970;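 also: NT is the 2HG producing partner of a matched IDH1 knockdown line; potency is read from the fitted curve at half-maximal effect; 0% = DMSO-treated cells and -100% = media-only wells without cells; nearly all actives have a fitted effect of over 55% in size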
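Compounds were tested in concentration-response format on HT-1080-NT cells for 48 hours at 37 degrees C. Cell viability came from CellTiter-Glo luminescence; curves were classified by r2, response magnitude and activity.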
TGFb SMAD3 inh: TGF-b pathway inhibition. HepG2 CAGA-GFP TGF-b/SMAD3 reporter, GFP fluorescence, 18 h; TGF-beta stimulated, 500 pg/mL final. Potency, µM (titrated, usually from 46.1 µM), for inactives: top-dose activity, negative = inhibition, usual class: inhibitors. AID 588855. 1.2% of 410,000 active; also: potency is read from the fitted curve at half-maximal effect; % is scaled to controls: 0 for no effect and ±100 for the full control effect; nearly all actives have a fitted effect of over 65% in size
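Per well, imaged GFP fluorescence of HEPG2 CAGA-GFP cells gives the signal; cells get compound, then TGF-beta (500 pg/mL final), 18 h at 37 degrees C; %Activity versus -TGF-beta and +DMSO controls.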
Active calls of the source: *; i = inactive; ? = inconclusive; · = not tested or not shown. Unless noted, calls follow the shape of the dose curve; as a rule, active = well fitted curve in the direction sought with a large enough effect; inconclusive = small, poorly fitted or top-dose-only effect, or another doubt; inactive = no such curve, though single readings can be large; an effect the other way counts as inactive or inconclusive.

SMILES	HepG2 tox	Giardia killer	HT1080 IDH1KD tx	IL-1B inflam inh	HT1080NT lethal	TGFb SMAD3 inh
Cc1cccc(N2CCN(C(=O)c3ccc4ncsc4c3)CC2)c1C	-37%	-6	5.8µM*	12	2.6µM*	0%
Cc1cccc(C)c1OCC(=O)Nc1c(C)nn(C)c1C	1%	-2	15%	-5	12%	13%
N#Cc1c(Nc2ccccc2C(F)(F)F)s[nH]c1=O	-53%	13	?	·	-25%	20µM*
C[C@@H](c1ccccc1)N1C[C@@H](COCc2ccccc2)Oc2cc(N3CC[C@@H](N(C)C)C3)ccc2S1(=O)=O	·	·	23µM*	-12	18µM*	·
COc1ccc(Nc2nc(N3CCN(S(C)(=O)=O)CC3)nc3ccccc23)c(OC)c1	-15%	-5	-11%	16	-16%	-1%
CC(C)c1ccc(/C=C2\SC(=O)N(CC(=O)NC3C=CS(=O)(=O)C3)C2=O)cc1 (configuration not stated)	-1%	-2	-2%	-90*	-19%	22%
CCCC(=O)N1c2ccccc2C(N(C(C)=O)c2ccccc2)CC1C (configuration not stated)	-19%	10	0%	30	-3%	1%
Cc1nc2ccccc2n1Cc1ccc(Br)cc1	-12%	-14	?	-63*	-22%	-33%
CC(=O)N1c2ccc(S(=O)(=O)N3CCCC3C(=O)Nc3cccc(F)c3)cc2CC1C (configuration not stated)	-5%	-6	-1%	10	0%	-19%
CCCCCCCCN1C(=O)[C@H](CC(=O)N2CCN(C(=O)C3CC3)CC2)C[C@@]2(C(=O)OC)CCCCC=C12	·	·	?	-51*	?	·
O=[N+]([O-])c1ccc(N2CCCCC2)cc1SCCO	3%	-6	1%	14	16%	-3%
O=C(NN=C(c1ccccc1)c1ccccn1)c1ccccc1	-19%	0	?	-99*	-20%	?
O=C(CSC1=NNC(c2ccccn2)S1)Nc1cccc(Cl)c1 (configuration not stated)	-5%	-12	?	147	?	-24%
CC(=O)C(=Nc1cccc(Cl)c1)NNc1ccccc1C	22%	-1	-19%	23	-18%	-21%
CCOc1ccc(C(C(=O)Nc2ccc(F)cc2)N(C(=O)Cn2nnc3ccccc32)C2CC2)cc1 (configuration not stated)	-11%	-5	-24%	-20	-22%	?
O=C(CC1C(=O)NCCN1CC1CCCCC1)NCc1ccc(F)cc1F (configuration not stated)	5%	-12	-6%	-66*	-16%	-6%
COC(=O)C1=C(C)N(CC2CC2)C(=NCc2cccc(C(F)(F)F)c2)N[C@H]1c1ccccc1	-51%	2	-7%	-58*	-19%	-13%
Cc1ccc(C(=O)NCC(=O)OCC(=O)c2c(N)n(C)c(=O)n(C)c2=O)s1	-5%	18	12%	21	3%	-29%
COc1ccc(-c2cn3cccnc3n2)cc1NC(=O)C1CC1	-2%	13	5%	6	15%	14%
O=C(Cc1ccc(-n2cccc2)cc1)NCc1ccccc1Cl	-9%	-29	8.2µM*	-6	8.2µM*	-32%
O=C(Nc1cccn(Cc2c(Cl)cccc2Cl)c1=O)c1ccccc1Cl	11%	-6	-1%	?	0%	?
Cn1c(SCC(=O)Nc2ccc3c(c2)OCCO3)nnc1-c1ccncc1	3%	-15	2%	-2	4%	16%
C#CCn1c(=NC(=O)c2ccco2)sc2cccc(Cl)c21	12%	-13	-8%	17	8%	-10%
COc1ccc(/C=c2/sc3n(c2=O)C(c2ccccc2OC)C2=C(N=3)c3ccccc3CC2)cc1O (configuration not stated)	-28%	16	26µM*	-18	?	?
Cc1nc([N+](=O)[O-])c(Sc2nc3ccccc3n2C)n1Cc1ccccc1	-131%	3	?	-105*	-8%	?
COc1ccccc1CO/N=C/NC(=O)c1c(OC)ccnc1Oc1ccc(F)cc1	-20%	-4	5%	?	13%	-22%

Screening data from PubChem BioAssay.
